Among all 13,000 compounds or so, about 3,200 (25%) showed an effect of 50% or more. The list shows a part of the results.
test system: P. falciparum stage V gametocytes; design: BacTiter-Glo ATP luminescence viability of purified stage V gametocytes in 384-well plates, per cent inhibition versus DMSO; conditions: 48 h, 5 µM; inhibitor

Structure (SMILES) | % Inhibition
CN(C)CCNC(=O)c1ccc(-c2ccc3c(Nc4ccccc4)c(C(N)=O)cnc3c2)cc1 [TCMDC-138672] | 14.13%
COc1ccc(N2CCN(c3nc(Nc4ccc(NC(C)=O)cc4)nc(N4CCCC4)n3)CC2)cc1 [TCMDC-123875] | -17.97%
Cc1ccc2c(Cc3cnc(N)nc3N)cc(C)c(N)c2n1 [TCMDC-137878] | -11.15%
Cc1noc(C)c1-c1cccc(CNCc2ccc(-c3ccc(-c4nc5cc(C(F)(F)F)ccc5[nH]4)s3)cc2)c1.O=C(O)C(F)(F)F [TCMDC-133062] | 33.98%
COc1ccc(Cl)cc1N1CCN(CCCNC(=O)c2ccc(-c3nc4cc(Cl)c(Cl)cc4[nH]3)c(C)c2)CC1 [TCMDC-140082] | -14.21%
Nc1cccc(CNCc2cccc(-c3ccc(-c4nc5ccccc5[nH]4)s3)c2)c1.O=C(O)C(F)(F)F [TCMDC-132926] | -42.76%
Oc1ccc(-c2cncc(NCc3ccc(F)c(F)c3)c2)cc1 [TCMDC-136668] | 23.22%
Nc1ccnc2ccc(NC(=O)CCCCCc3ccccc3)cc12 [TCMDC-139070] | 2.045%
CN1C(C)(C)CC(NC(=O)c2ccc(-c3nc4ccc(Cl)cc4[nH]3)cc2)CC1(C)C [TCMDC-139262] | -8.23%
O=C(CCCCCNC(=O)c1ccc(O)c(-c2cccc(C(F)(F)F)c2)c1)NCCN1CCCCC1 [TCMDC-140814] | -2.677%
OC(CNc1ccnc(Nc2cccc(Cl)c2)n1)c1cccc(C(F)(F)F)c1 (stereo not drawn) [TCMDC-136586] | -39.19%
O=C1OC(c2ccccc2)(c2ccccn2)CN1C1CCN(Cc2cccn2-c2ccc(Cl)cc2)CC1 (stereo not drawn) [TCMDC-134418] | 32.68%
COc1cc(CNc2ncc(-c3ccsc3)c(-c3nccs3)n2)cc(OC)c1 [TCMDC-124844] | 31.51%
CC(Nc1ccc2c(c1)OCCO2)C(=O)Nc1cc(C(F)(F)F)ccc1N1CCOCC1 (stereo not drawn) [TCMDC-124859] | -69.42%
Nc1ccc(-c2csc(Nc3ccncc3)n2)cc1 [TCMDC-138715] | -22.32%
Cc1ccccc1OCC(O)CN1CCC(C2CCN(CC(O)COc3ccccc3C)CC2)CC1 (stereo not drawn) [TCMDC-131841] | 97.67%
Cc1nc(-c2ccc(-c3ccc(C(=O)Nc4ccc(I)c(OCCN5CCCC5)c4)cc3)c(C)c2)no1 [TCMDC-139109] | 57.83%
CS(=O)(=O)Nc1cccc(-c2cnc3[nH]cc(-c4cccc(CN)c4)c3c2)c1 [TCMDC-136219] | 26.05%
Cc1cc(NN=CC=Cc2ccccc2)c2ccccc2n1 [TCMDC-142074] | -83.64%
CC(C)(C)OC(=O)NCCc1cccc(-c2c[nH]c3ncc(-c4cccc(NS(C)(=O)=O)c4)cc23)c1 [TCMDC-136294] | 27.56%
N#Cc1ccc(N[C@@H](CC2CCCCC2)C(=O)NCc2cc(F)c(F)cc2F)c2ccccc12 [TCMDC-136630] | -9.58%
c1cc(Cc2ccc(Nc3c4ccccc4nc4ccccc34)cc2)cc(Nc2c3ccccc3nc3ccccc23)c1 [TCMDC-137793] | 84.71%

Structure (SMILES) | % Inhibition
CCN(CCNS(C)(=O)=O)c1ccc(N)c(C)c1 [TCMDC-125836] | 123.9%
COc1cccc(CN2CCC(CCOC(c3ccccc3)c3ccc(Cl)cc3)CC2)c1O (stereo not drawn) [TCMDC-136040] | -76.2%
Clc1ccc(Cc2nc3ccccc3[nH]2)cc1Cl [TCMDC-125878] | -7.507%
COc1ccc2nccc(N(C)CC3(O)CCC(NCc4ccc5c(n4)NC(=O)CS5)CC3)c2n1 (stereo not drawn) [TCMDC-134496] | 10.91%
CN1CCN(Cc2c(O)ccc3c(=O)c(Oc4ccc(C(C)(C)C)cc4)c(C(F)(F)F)oc23)CC1 [TCMDC-125699] | 17.84%
S=C(Nc1ccc(Cl)cc1)Nc1ccc(Nc2ccccc2)cc1 [TCMDC-123954] | -65.82%
O=C(Nc1ccccc1)Nc1ccc(-n2ccc(C(F)(F)F)n2)cc1 [TCMDC-123480] | -19.16%
O=[N+]([O-])c1ccc(Oc2ccccc2CNCC2CCN(CC3CCCCC3)CC2)cc1 [TCMDC-141414] | 46.86%
Cc1cccc2c(C(=O)NC3CCN(Cc4ccccc4)CC3)cc(-c3cccnc3)nc12 [TCMDC-124900] | 15.64%
COc1ccccc1CNc1ncc(-c2ccsc2)c(-c2nccs2)n1 [TCMDC-125376] | 13.46%
N#Cc1ccccc1C(=O)N(Cc1cncn1Cc1cccc(F)c1)CC1CC1 [TCMDC-132459] | -1.299%
O=C(CCC1CCCCC1=O)c1ccccc1 (stereo not drawn) [TCMDC-125845] | 5.946%
COc1cc(NC(=O)/C=C/c2ccccc2OC(F)(F)F)cc(OCCN2CCC(O)(c3ccccc3)CC2)c1 [TCMDC-140935] | -5.416%
NCc1ccc(CNCc2cccc(-c3ccc(-c4nc5cc(C(F)(F)F)ccc5[nH]4)cc3)c2)cc1 [TCMDC-132811] | 93.89%
CCn1c(-c2nonc2N)nc2c(-c3ccccc3)ncc(OCCCNCCCN3CCOCC3)c21 [TCMDC-135858] | 109%
Cc1cccc2nc(-c3ccc(-c4cccc(NC(=O)C(C)CN(C)C)c4)s3)[nH]c12 (stereo not drawn) [TCMDC-137116] | 33.05%
CCCCCCC(C)c1cc(OCCN(CC)CC)c2c(c1)OC(C)(C)C=C2c1ccncc1 (stereo not drawn) [TCMDC-131641] | 78.51%
COCC(=O)N(Cc1ccccc1-c1ccc(CNCCc2ccccc2)cc1)C1CCN(Cc2ccccc2)CC1 [TCMDC-140534] | 105.6%
O=S(=O)(c1ccccc1)n1ccc2cc(Nc3ncnc4cc(C#C[C@H]5CCCN5)sc34)ccc21 [TCMDC-138913] | 83.41%
O=C(/C=C/c1ccc(Cl)cc1)NCCCCCN1CCC(C(=O)Nc2cccc(Cl)c2)CC1 [TCMDC-136119] | -9.305%
O=C1C2C3SC(c4c3ccc3ccccc43)C2C(=O)N1c1ccccc1 (stereo not drawn) [TCMDC-123946] | -5.395%
Nc1cc(-c2ccc(Br)cc2O)nc2ccccc12 [TCMDC-138932] | 61.65%

Structure (SMILES) | % Inhibition
CC(C)[C@@H](C(=O)NCc1cccc(C(F)(F)F)c1)N1C(=O)CCC1C(=O)Nc1ccc([N+](=O)[O-])cc1 (stereo partly drawn) [TCMDC-141408] | -12.94%
COC(=O)[C@@H](NC(=O)[C@H](CC(C)C)Nc1ccc(C#N)c2ccccc12)c1ccc(O)cc1 [TCMDC-136622] | 62.67%
O=C(Nc1ccc(Cl)cc1C(=O)Nc1cccc(F)c1)c1ccc([N+](=O)[O-])cc1 [TCMDC-123788] | -68.85%
COc1cc(C)nc2ccc(NC(=O)Nc3cccc4ccccc34)cc12 [TCMDC-139397] | -27.18%
COc1cc(NC(=O)/C=C/c2cccc3ccoc23)ccc1OCCN(C(C)C)C(C)C [TCMDC-139958] | 3.846%
CN1CCCN(Cc2cccc(-c3cccc(NS(=O)(=O)c4cccc5cccnc45)c3)c2)CC1 [TCMDC-136482] | 22.96%
Cc1ccccc1C1CCN(C2CCC(NC(=O)c3cc(-c4ccc(Cl)cc4)cs3)CC2)CC1 (stereo not drawn) [TCMDC-133529] | 65.99%
CN(C)c1ccc(OCCCCCCOc2ccccc2)cc1 [TCMDC-138000] | -96.23%
CCc1cc(NC2CCN(C)CC2)nc(Nc2cccc(OC)c2)n1 [TCMDC-134002] | 40.04%
Cc1cccc2[nH]c(-c3cccc(-c4cccc(NC(=O)C(C)CN(C)C)c4)c3)nc12 (stereo not drawn) [TCMDC-137110] | -50.7%
CCNc1cc(C(=O)N[C@@H](Cc2ccccc2)[C@H](O)CNC23CCC(CC2)CC3)cc(N2CCCCS2(=O)=O)c1 [TCMDC-135390] | 43.97%
O=C(NC1CCN(c2ncc(C(F)(F)F)cc2Cl)CC1)c1cccs1 [TCMDC-133802] | 15.64%
O=C(/C=C/c1ccc(Cl)c(Cl)c1)NCCCCCN1CCC(CCNC(=O)Cc2ccc(Cl)cc2)CC1 [TCMDC-140001] | 60.19%
O=c1cc(NCCCNCc2cccc(SC(F)(F)F)c2)[nH]c2ccccc12 [TCMDC-139420] | -38.07%
C[C@H](NC(=O)[C@H](Cc1ccccc1)NC(=O)OC(C)(C)C)C(=O)N[C@@H](CC1CCCCC1)C(O)CN (stereo partly drawn) [TCMDC-137178] | -9.62%
CC1(C)N=C(N)N=C(N)N1c1ccc(Oc2ccc(Cl)cc2)c(Cl)c1 [TCMDC-123522] | 76.9%
Cc1cc(NCCC(=O)Nc2ccccc2)nc(NCCc2ccccc2)n1 [TCMDC-134772] | 51%
CC(C)Oc1ccc(CCCON2C(N)=NC(N)=NC2(C)C)cc1 [TCMDC-131759] | 12.88%
O=C(/C=C/c1ccc(Cl)c(Cl)c1)N1CCC(CCCN2CCC(c3c[nH]c4ccccc34)CC2)CC1 [TCMDC-139795] | 25.74%
CC[C@H]1CN2CC[C@H]1C[C@H]2[C@H](O)c1cc(-c2ccc(SC)cc2)nc2ccc(OC)cc12 [TCMDC-141196] | 82.69%
Cc1cccc2[nH]c(-c3cccc(-c4cccc(NC(=O)C(C)CN5CCN(C)CC5)c4)c3)nc12 (stereo not drawn) [TCMDC-137150] | 88.37%
COc1ccc(Nc2nccc(NCC(O)c3cccc(C(F)(F)F)c3)n2)cc1 (stereo not drawn) [TCMDC-136585] | -13.64%
